Among the test systems are HCT-15 colon; HT29 colon; SNB-75 CNS; SNB-19 CNS; U251 CNS; PC-3 prostate; SK-MEL-5 melanoma; UACC-62 melanoma; SK-MEL-28 melanoma; LOX IMVI melanoma.
Holding throughout (test): NCI-60 one-dose screen, 48 h (100 = growth as untreated, 0 = no growth, -100 = all killed)
Conditions in all cases: 10 µM unless noted

The panel holds about 83,000 compounds, 20% with a hit somewhere; the sample as a whole holds those more often.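 Cells were grown in 96-well plates and exposed to the test compound at a single concentration for 48 hours; results are reported as percent growth, with values below 10 considered active.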 A number with no mark means an inactive call. The source made the active and inactive calls.

As for `NCCNc1ccc([N+](=O)[O-])cc1`, the growth in the test with HCT-15 colon is 108%; in the test on HT29 colon, 101%; in the test with SNB-75 CNS, 96.2%; in the test on SNB-19 CNS it was 101%; in the test with U251 CNS, 102%; in the test on PC-3 prostate it was 105%. For the same molecule, the growth with SK-MEL-5 melanoma is 118%; in the test on UACC-62 melanoma it was 106%; in the test on SK-MEL-28 melanoma, 108%.
As to `N#C/C(=C\c1cccc2cnccc12)N1N=NC2C=CC=CC21` (centres undefined), the growth was 13.5% with HCT-15 colon; 12.7% in the test on HT29 colon; 7.27% (active) with SNB-75 CNS; 66% with SNB-19 CNS; 70.6% in the test on U251 CNS; 47.9% in the test on PC-3 prostate. For the same molecule, the results for the growth in the test on SK-MEL-5 melanoma, with UACC-62 melanoma and in the test with SK-MEL-28 melanoma were 46.4%, 37.1% and 43.8%, respectively.
Regarding `c1ccc2c(-c3cnn4cc(-c5ccc(N6CCNCC6)cc5)cnc34)ccnc2c1`, the growth in the test with HCT-15 colon is -55.6% (active); in the test on HT29 colon it was -76.9% (active); in the test on SNB-75 CNS, -96.9% (active); with SNB-19 CNS, -57.8% (active); in the test on U251 CNS, -79% (active); with PC-3 prostate, -12% (active). The growth in the test with SK-MEL-5 melanoma was -84.7% (active); with UACC-62 melanoma, -84.2% (active); in the test on SK-MEL-28 melanoma it was -90.7% (active).
On to `Cc1c(-c2cnc3ccc(Cl)cc3c2C(=O)O)nnn1-c1ccc(Cl)cc1`, for which the growth in the test on HCT-15 colon is 104%; in the test with HT29 colon, 101%; in the test with SNB-75 CNS, 95.3%; in the test on SNB-19 CNS, 93.1%; with U251 CNS, 97.3%; in the test with PC-3 prostate, 98.5%. In addition, the figures for the growth with SK-MEL-5 melanoma, in the test on UACC-62 melanoma and in the test on SK-MEL-28 melanoma were 106%, 82.5% and 105%, respectively.
Regarding `CC(C)C(=O)Nc1ncc(C(=O)NCCN(Cc2ccccc2)C(=O)c2ccc(S(=O)(=O)Nc3ccccc3)cc2)s1`, the growth in the test with HCT-15 colon was 96.6%; in the test on HT29 colon, 104%; in the test on SNB-75 CNS it was 78.3%; with SNB-19 CNS, 97.1%; with U251 CNS, 97.4%; in the test with PC-3 prostate it was 94.3%. Moreover, the figures for the growth in the test on SK-MEL-5 melanoma, with UACC-62 melanoma and with SK-MEL-28 melanoma were 90.8%, 89.6% and 98.4%, respectively.
As for `O=C(Nc1cccc(Cl)c1)Oc1c(Cl)c(Cl)c(Cl)c(Cl)c1Cl`, the growth was 100% with HCT-15 colon; 96.3% in the test on HT29 colon; 76.2% in the test on SNB-75 CNS; 99.1% in the test on SNB-19 CNS; 102% in the test on U251 CNS; 86.9% with PC-3 prostate. Besides, the results for the growth with SK-MEL-5 melanoma, in the test on UACC-62 melanoma and in the test on SK-MEL-28 melanoma were 90.6%, 90% and 109%, respectively.
Consider `Cn1cc(-c2csc(-c3cn(C)c4ccc(F)cc34)n2)c2cnccc21`, for which the growth in the test with HCT-15 colon is -46.4% (active); in the test on HT29 colon, -66.8% (active); with SNB-75 CNS it was -73% (active); with SNB-19 CNS, 3.63% (active); in the test with U251 CNS it was -89.5% (active); in the test on PC-3 prostate it was 10.5%. The growth in the test on SK-MEL-5 melanoma is -94.1% (active); with UACC-62 melanoma it was -69.4% (active); in the test with SK-MEL-28 melanoma it was -95.9% (active).
With `COc1ccc(Nc2nc(Nc3cc(C)[nH]n3)c3cc(OC)c(OC)cc3n2)cc1`, the growth was -83.1% [20 µM] (active) in the test with HCT-15 colon; -61.2% [20 µM] (active) in the test with HT29 colon; -94.5% [20 µM] (active) with SNB-75 CNS; -99.2% [20 µM] (active) with SNB-19 CNS; -69.8% [20 µM] (active) in the test on U251 CNS; -80.7% [20 µM] (active) in the test with PC-3 prostate. Also, the growth with SK-MEL-5 melanoma is -84.7% [20 µM] (active); with UACC-62 melanoma, -98.9% [20 µM] (active); in the test with SK-MEL-28 melanoma, -95.9% [20 µM] (active).
As for `CCNCCNc1c(C)c(-c2ccc(C(F)(F)F)cc2)c(C#N)c2nc3ccccc3n12`, the growth in the test with HCT-15 colon is 78.6%; in the test with HT29 colon, 77.3%; in the test on SNB-75 CNS it was 57.6%; with SNB-19 CNS, 78.6%; in the test on U251 CNS it was 78.8%; in the test with PC-3 prostate it was 76.1%. Besides, the growth with SK-MEL-5 melanoma was 87.2%; in the test on UACC-62 melanoma, 92.4%; in the test on SK-MEL-28 melanoma, 103%.
With `Cn1cc(-c2nc(-c3c[nH]c4ccncc34)cs2)c2cc(F)ccc21`, the growth in the test with HCT-15 colon was -81.8% (active); in the test on HT29 colon, -80.4% (active); with SNB-75 CNS, -95% (active); in the test on SNB-19 CNS, -80.3% (active); with U251 CNS, -89.1% (active); with PC-3 prostate, -73.1% (active). In addition, the growth was -97.9% (active) in the test with SK-MEL-5 melanoma, -85.7% (active) with UACC-62 melanoma and -95.1% (active) in the test on SK-MEL-28 melanoma.
Regarding `COc1ccccc1-c1nc2ccc3[nH]ncc3c2c2c1CCCC2`, the growth was 88.6% in the test on HCT-15 colon; 67.5% in the test with HT29 colon; 38.3% with SNB-75 CNS; 85.6% with SNB-19 CNS; 96.7% in the test with U251 CNS; 82% in the test on PC-3 prostate. In addition, the growth in the test with SK-MEL-5 melanoma is 83.4%; in the test with UACC-62 melanoma, 71.3%; in the test with LOX IMVI melanoma, 80.5%; in the test with SK-MEL-28 melanoma, 89.2%.
On to `C#CCOc1cccc(Nc2ncnc3c(NC(=O)CCl)cccc23)c1`, for which the growth in the test with HCT-15 colon is -37.9% (active); in the test on HT29 colon, -77.1% (active); in the test on SNB-75 CNS, 74.8%; in the test with SNB-19 CNS it was 20.1%; in the test with U251 CNS it was -69.2% (active); with PC-3 prostate it was 2.88% (active). The growth in the test with SK-MEL-5 melanoma is -89.2% (active); in the test on UACC-62 melanoma it was 21.8%; in the test on SK-MEL-28 melanoma, 75%.
For the molecule `Cc1c(N2CCCCC2)[nH]c2ccccc12`, the growth is 131% in the test with HCT-15 colon; 104% in the test on HT29 colon; 117% in the test with SNB-75 CNS; 116% in the test with SNB-19 CNS; 101% in the test on U251 CNS; 70.5% with PC-3 prostate. The growth in the test with SK-MEL-5 melanoma was 107%; with UACC-62 melanoma, 110%; with SK-MEL-28 melanoma, 133%.
On to `C=C(c1ccc(OC)c(/C=C/C(=O)c2cc(OC)c(OC)c(OC)c2)c1)c1cc(OC)c(OC)c(OC)c1`, for which the growth in the test with HCT-15 colon was -21.6% (active); in the test with HT29 colon, 0.495% (active); with SNB-75 CNS, 49.8%; with SNB-19 CNS it was -3.73% (active); in the test with U251 CNS, -49.3% (active); with PC-3 prostate it was 31.5%. Moreover, the growth in the test on SK-MEL-5 melanoma was -69.3% (active); in the test on UACC-62 melanoma it was -70% (active); in the test with SK-MEL-28 melanoma it was -77.3% (active).
On to `CCOC(=O)C1=CCC(n2cc(F)c(=O)[nH]c2=O)O1` (centres undefined), for which the growth in the test with HCT-15 colon was 104%; in the test with HT29 colon it was 105%; with SNB-75 CNS, 121%; in the test with SNB-19 CNS, 108%; with U251 CNS, 95.6%; in the test on PC-3 prostate, 102%. Besides, the growth in the test on SK-MEL-5 melanoma is 104%; with UACC-62 melanoma it was 108%; in the test with SK-MEL-28 melanoma it was 114%.
On to `O=C(OCc1ccc2c(Br)cc(Br)c(O)c2n1)N1CCN(C(=O)c2cc3ccccc3[nH]2)CC1`, for which the growth in the test with HCT-15 colon is 19.6%; in the test on HT29 colon, 59.6%; in the test with SNB-75 CNS, 40.5%; with SNB-19 CNS, 31.6%; with U251 CNS, 12.9%; with PC-3 prostate, 27.5%. The values for the growth with SK-MEL-5 melanoma, in the test on UACC-62 melanoma and in the test on SK-MEL-28 melanoma were 35.5%, 19% and 58.1%, respectively.
For `CC(C)=CCC[C@](C)(O)C1CC[C@]2(C)[C@@H]1CC[C@@H]1[C@@]3(C)CC/C(=N\OCCC#N)C(C)(C)[C@@H]3CC[C@]12C` (some centres undefined), the growth is 83.4% in the test on HCT-15 colon; 65.1% in the test on HT29 colon; 77.8% in the test with SNB-75 CNS; 92.4% in the test on SNB-19 CNS; 90.3% with U251 CNS; 62.3% in the test with PC-3 prostate. Moreover, the growth in the test with SK-MEL-5 melanoma was 85.8%; with UACC-62 melanoma, 68.9%; with SK-MEL-28 melanoma, 94.1%.
In the case of `CCOC(=O)CC1C(CNC(=O)NC)OC(n2cnc3c(NC(=O)Nc4ccccc4)ncnc32)C1O[Si](C)(C)C(C)(C)C` (centres undefined), the growth with HCT-15 colon is 55.7%; in the test with HT29 colon, 27%; with SNB-75 CNS, 63.4%; in the test with SNB-19 CNS, 93.9%; in the test with U251 CNS, 34%; with PC-3 prostate, 47%. Also, the growth is 58.3% in the test with SK-MEL-5 melanoma, 80.4% in the test on UACC-62 melanoma and 83.9% in the test on SK-MEL-28 melanoma.
For `CCN1C(=O)N(CC)C2C1NN=c1s/c(=C\c3ccc(F)cc3)c(=O)n12` (centres undefined), the growth is 13.9% in the test on HCT-15 colon; 3.48% (active) in the test on HT29 colon; -1.81% (active) in the test on SNB-75 CNS; 28% in the test with SNB-19 CNS; 9.98% (active) with U251 CNS; 25.4% with PC-3 prostate. Moreover, the figures for the growth with SK-MEL-5 melanoma, in the test on UACC-62 melanoma and in the test on SK-MEL-28 melanoma were 16.8%, 28.8% and 63%, respectively.
For the molecule `CSc1nn2c(-c3cc4cc(Br)ccc4oc3=O)ccnc2c1C#N`, the growth with HCT-15 colon was 102%; in the test on HT29 colon it was 114%; in the test on SNB-75 CNS, 90.5%; with SNB-19 CNS, 105%; in the test on U251 CNS, 102%; with PC-3 prostate, 105%. In addition, the growth in the test with UACC-62 melanoma is 99.7%; in the test on LOX IMVI melanoma, 97.4%; in the test with SK-MEL-28 melanoma, 105%.
Consider `CC1(C)CC[C@]2(CO)CC[C@]3(C)C(=CC[C@@H]4[C@@]5(C)CCNCC(C)(C)[C@@H]5CC[C@]43C)[C@@H]2C1`, for which the growth is 5.97% (active) with HCT-15 colon; 12% in the test with HT29 colon; 79.4% with SNB-75 CNS; 96.9% in the test with SNB-19 CNS; 56.6% in the test on U251 CNS; 59% in the test on PC-3 prostate. Besides, the growth is 94.2% in the test with UACC-62 melanoma, 76% in the test with LOX IMVI melanoma and -29% (active) in the test on SK-MEL-28 melanoma.
As for `O=c1c(/C=C/c2c(O)ccc3ccccc23)nnc2sc(-c3cccc([N+](=O)[O-])c3)nn12`, the growth in the test on HCT-15 colon was 29.1%; in the test on HT29 colon, 88.8%; with SNB-75 CNS, 51.7%; in the test on SNB-19 CNS it was 50%; in the test with U251 CNS, 0.449% (active); in the test with PC-3 prostate, 52.7%. Further, the growth with UACC-62 melanoma was 32.5%; in the test with LOX IMVI melanoma, 33.7%; with SK-MEL-28 melanoma it was 54.1%.

Source of the values: PubChem BioAssay (NCI).
